Reference: PubChem BioAssay
Results with a measured potency or affinity are listed apart. The source made the active and inactive calls.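 The calls were made as follows, unless noted: active = a dose-response fit showing signal loss, with half-maximal concentration no higher than twice the top tested dose; inconclusive = flat fit between 30% and 70% signal loss, or poor fit; inactive = the rest.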

assay: viability loss in HepG2 hepatoma cells – cell-based, cherry-picks, set 2, cytotoxicity control, dose response (AID 687002); settings: ATP luminescence (CellTiter-Glo), 48 h; series mostly up to 26 µM; activity change, negative = cytotoxicity: at the top concentration

Q: With Cc1noc(C)c1NC(=O)N(C)C[C@H]1OCCCC[C@H](C)Oc2ccc(NC(=O)NC(C)C)cc2C(=O)N([C@@H](C)CO)C[C@@H]1C as the molecule, how does the “activity change, negative = cytotoxicity” value read?
A: 4.67% [at 23.5 µM] (inactive)

Q: For CC(C)NC(=O)Nc1ccc2c(c1)C(=O)N([C@@H](C)CO)C[C@@H](C)[C@@H](CN(C)C(=O)NC(C)C)OCCCC[C@@H](C)O2, which “activity change, negative = cytotoxicity” value is on record?
A: -11.5% (inactive)

Q: For CO[C@H]1CN(C)C(=O)c2cc(NC(=O)C3CC3)ccc2OC[C@@H](C)N(Cc2cncnc2)C[C@H]1C, which “activity change, negative = cytotoxicity” value is on record?
A: -8.51% (inactive)

Q: Which “activity change, negative = cytotoxicity” value does the source give for CCNC(=O)C[C@H]1CC[C@H](NC(=O)NC2CCCCC2)[C@@H](CO)O1 here?
A: -23.6% (inactive)

Q: With C[C@@H]1CN([C@H](C)CO)C(=O)c2cc(NC(=O)Nc3cccc4ccccc34)ccc2O[C@@H]1CN(C)C(=O)Nc1ccccc1 as the molecule, how does the “activity change, negative = cytotoxicity” value read?
A: 8.79% (inactive)

Q: Which “activity change, negative = cytotoxicity” value does the source give for Cc1noc(C)c1NC(=O)Nc1ccc2c(c1)C(=O)N([C@@H](C)CO)C[C@H](C)[C@H](CN(C)S(=O)(=O)c1ccc(Cl)cc1)O2 here?
A: 1.18% (inactive)

Q: Which “activity change, negative = cytotoxicity” value does the source give for C[C@@H]1CN([C@@H](C)CO)C(=O)c2cc(NC(=O)Nc3ccccc3)ccc2O[C@@H]1CN(C)C(=O)Nc1cccc2ccccc12 here?
A: 4.81% (inactive)

Q: For CCCNC(=O)C[C@@H]1CC[C@@H]2[C@H](COc3ccc(NC(=O)CCC)cc3C(=O)N2C)O1, which “activity change, negative = cytotoxicity” value is on record?
A: -4.61% (inactive)

Q: For C[C@H]1CN([C@@H](C)CO)C(=O)c2cccc(NS(=O)(=O)c3ccc(Cl)cc3)c2O[C@@H]1CN(C)CC1CC1, which “activity change, negative = cytotoxicity” value is on record?
A: 3.15% (inactive)

Q: Which “activity change, negative = cytotoxicity” value does the source give for C[C@@H]1CCCCO[C@H](CN(C)C(=O)CCCN(C)C)[C@@H](C)CN([C@H](C)CO)C(=O)c2cc(NC(=O)Cc3ccccc3)ccc2O1 here?
A: -20.4% (inactive)

Q: For Cc1ccc(S(=O)(=O)N[C@H]2C=C[C@@H](CC(=O)N3CCC(Cc4ccccc4)CC3)O[C@H]2CO)cc1, which “activity change, negative = cytotoxicity” value is on record?
A: 3.05% (inactive)

Q: For Cc1cccc(C)c1NC(=O)CN(C)C(=O)C1CCCCC1, which “activity change, negative = cytotoxicity” value is on record?
A: 3.59% (inactive)

Q: With C[C@H](O)C#Cc1ccc2c(c1)O[C@H](CN(C)Cc1ccncc1)[C@H](C)CN([C@H](C)CO)S2(=O)=O as the molecule, how does the “activity change, negative = cytotoxicity” value read?
A: 14.7% (inactive)

Q: With CCCC(C)(C)C(=O)N1CCC1(C)C(=O)Nc1ccc(C)cc1 (stereo not given) as the molecule, how does the “activity change, negative = cytotoxicity” value read?
A: 7.71% [at 38 µM] (inactive)

Q: For C[C@H](CO)N1C[C@H](C)[C@H](CN(C)Cc2ccc(-c3ccccc3)cc2)Oc2c(NC(=O)c3ccncc3)cccc2C1=O, which “activity change, negative = cytotoxicity” value is on record?
A: 10.8% (inactive)

Q: Which “activity change, negative = cytotoxicity” value does the source give for CO[C@@H]1CN(C)C(=O)c2cc(NS(=O)(=O)c3cccc(C)c3)ccc2OC[C@@H](C)NC[C@H]1C here?
A: -12.1% (inactive)

Q: For COc1ccc(CN(C)C[C@H]2Oc3ccc(NC(=O)Nc4ccc(F)cc4)cc3CC(=O)N([C@@H](C)CO)C[C@@H]2C)cc1, which “activity change, negative = cytotoxicity” value is on record?
A: -5.97% (inactive)

Q: With C[C@@H]1CCCCO[C@@H](CN(C)C(=O)Nc2ccc3c(c2)OCO3)[C@@H](C)CN([C@H](C)CO)C(=O)c2cc(NC(=O)Nc3cccc4ccccc34)ccc2O1 as the molecule, how does the “activity change, negative = cytotoxicity” value read?
A: -2.78% [at 23.5 µM] (inactive)

Q: For O=C(NCCc1ccccc1)[C@@H]1[C@@H](CO)[C@@H]2Cn3c(cccc3=O)[C@H]1N2C(=O)C1CCC1, which “activity change, negative = cytotoxicity” value is on record?
A: 5.59% (inactive)

Q: Which “activity change, negative = cytotoxicity” value does the source give for COc1ccc(C2=Nc3ccccc3NC(=O)C2N(C(=O)c2cc3ccccc3[nH]2)c2ccccc2)cc1 (stereo not given) here?
A: -0.584% (inactive)

Q: Which “activity change, negative = cytotoxicity” value does the source give for O=C(C[C@@H]1CC[C@H]2[C@@H](COC[C@H](O)CN2Cc2ccc(Oc3ccccc3)cc2)O1)Nc1nccs1 here?
A: 10.7% (inactive)

Q: Which “activity change, negative = cytotoxicity” value does the source give for C[C@H](CO)N1C[C@H](C)[C@H](CN(C)C(=O)Nc2cccc3ccccc23)Oc2ccc(NC(=O)Cc3ccccc3)cc2CC1=O here?
A: 1.16% [at 23.5 µM] (inactive)

Q: For C[C@H](CO)N1C[C@H](C)[C@@H](CN(C)CC2CCOCC2)Oc2ncc(C#Cc3ccc(F)cc3)cc2C1=O, which “activity change, negative = cytotoxicity” value is on record?
A: -9.91% (inactive)

Q: With C[C@@H]1CN([C@@H](C)CO)C(=O)c2cc(NS(=O)(=O)c3cn(C)cn3)ccc2O[C@@H](C)CCCCO[C@@H]1CN(C)Cc1ccc(C(F)(F)F)cc1 as the molecule, how does the “activity change, negative = cytotoxicity” value read?
A: 14.5% (inactive)

Q: With Cc1cccc(-c2ccc([C@H]3[C@H](CO)N4CCCCN(C(=O)c5ccc6c(c5)OCO6)C[C@@H]34)cc2)c1 as the molecule, how does the “activity change, negative = cytotoxicity” value read?
A: 12.2% (inactive)

Q: For C[C@@H]1CN([C@H](C)CO)S(=O)(=O)c2ccc(C#CC3CC3)cc2O[C@H]1CN(C)CC1CCOCC1, which “activity change, negative = cytotoxicity” value is on record?
A: -0.77% (inactive)

Q: For CCCNC(C)C(=O)Nc1ccccc1C (stereo not given), which “activity change, negative = cytotoxicity” value is on record?
A: -5.67% (inactive)

Q: Which “activity change, negative = cytotoxicity” value does the source give for CCCN1C[C@H](C)[C@@H](OC)CN(C)C(=O)c2cc(NC(=O)c3cccc(F)c3)ccc2OC[C@@H]1C here?
A: -2.36% (inactive)

Q: Which outcome does the source give for COC(=O)C1=C(C)N(Cc2ccc(Br)cc2)C(=S)NC1c1ccc(F)cc1 (stereo not given) here?
A: inactive

assay: viability loss in HeLa cells – cell-based, ATP luminescence, cherry-pick samples, cytotoxicity control, dose response (AID 687004;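 active = a fitted half-maximal concentration no higher than twice the top valid tested dose, with signal falling as cells die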;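 also: 0% = neutral control median and -100% = staurosporine 10 µM control median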); settings: ATP luminescence (CellTiter-Glo), 48 h; series mostly up to 26 µM; activity change, negative = cytotoxicity: at the top concentration

Q: With Cc1ccccc1NC(=O)C(=O)NCCCN1CCCC1=O as the molecule, how does the “activity change, negative = cytotoxicity” value read?
A: -6.28% (inactive)

Q: Which “activity change, negative = cytotoxicity” value does the source give for O=C(NC1CCCCC1)N[C@H]1C=C[C@@H](CC(=O)N2CCOCC2)O[C@@H]1CO here?
A: -15.7% (inactive)

Q: With Cc1noc(C)c1S(=O)(=O)Nc1ccc2c(c1)CC(=O)N([C@H](C)CO)C[C@H](C)[C@@H](CN(C)S(=O)(=O)c1cn(C)cn1)O2 as the molecule, how does the “activity change, negative = cytotoxicity” value read?
A: 8.74% (inactive)

Q: For CC(C)NC(=O)Nc1ccc2c(c1)CC(=O)N([C@@H](C)CO)C[C@@H](C)[C@H](CN(C)C(=O)Nc1ccc3c(c1)OCO3)O2, which “activity change, negative = cytotoxicity” value is on record?
A: 16.9% (inactive)

Q: For CC(C)NC(=O)N(C)C[C@H]1OCCCC[C@H](C)Oc2ccc(NC(=O)c3ccccc3)cc2C(=O)N([C@@H](C)CO)C[C@@H]1C, which “activity change, negative = cytotoxicity” value is on record?
A: 20.6% (inactive)

Q: Which “activity change, negative = cytotoxicity” value does the source give for Cc1cccc(C)c1NC(=O)C1CCCN1C(=O)NCc1ccccc1 (stereo not given) here?
A: 5.9% (inactive)

Q: With Cc1noc(C)c1NC(=O)N(C)C[C@H]1OCCCC[C@H](C)Oc2ccc(NC(=O)NC(C)C)cc2C(=O)N([C@@H](C)CO)C[C@@H]1C as the molecule, how does the “activity change, negative = cytotoxicity” value read?
A: 8.32% [at 23.5 µM] (inactive)

Q: With CC(C)NC(=O)Nc1ccc2c(c1)C(=O)N([C@@H](C)CO)C[C@@H](C)[C@@H](CN(C)C(=O)NC(C)C)OCCCC[C@@H](C)O2 as the molecule, how does the “activity change, negative = cytotoxicity” value read?
A: 12% (inactive)

Q: For CO[C@H]1CN(C)C(=O)c2cc(NC(=O)C3CC3)ccc2OC[C@@H](C)N(Cc2cncnc2)C[C@H]1C, which “activity change, negative = cytotoxicity” value is on record?
A: -4.74% (inactive)

Q: Which “activity change, negative = cytotoxicity” value does the source give for CCNC(=O)C[C@H]1CC[C@H](NC(=O)NC2CCCCC2)[C@@H](CO)O1 here?
A: 4.75% (inactive)

Q: For Cc1noc(C)c1NC(=O)Nc1ccc2c(c1)C(=O)N([C@@H](C)CO)C[C@H](C)[C@H](CN(C)S(=O)(=O)c1ccc(Cl)cc1)O2, which “activity change, negative = cytotoxicity” value is on record?
A: 18.3% (inactive)

Q: For C[C@H]1CN([C@@H](C)CO)C(=O)c2cccc(NS(=O)(=O)c3ccc(Cl)cc3)c2O[C@@H]1CN(C)CC1CC1, which “activity change, negative = cytotoxicity” value is on record?
A: 13.2% (inactive)

Q: With C[C@@H]1CCCCO[C@H](CN(C)C(=O)CCCN(C)C)[C@@H](C)CN([C@H](C)CO)C(=O)c2cc(NC(=O)Cc3ccccc3)ccc2O1 as the molecule, how does the “activity change, negative = cytotoxicity” value read?
A: 10% (inactive)

Q: With Cc1ccc(S(=O)(=O)N[C@H]2C=C[C@@H](CC(=O)N3CCC(Cc4ccccc4)CC3)O[C@H]2CO)cc1 as the molecule, how does the “activity change, negative = cytotoxicity” value read?
A: 13.1% (inactive)

Q: For Cc1cccc(C)c1NC(=O)CN(C)C(=O)C1CCCCC1, which “activity change, negative = cytotoxicity” value is on record?
A: 1.22% (inactive)

Q: Which “activity change, negative = cytotoxicity” value does the source give for C[C@H](O)C#Cc1ccc2c(c1)O[C@H](CN(C)Cc1ccncc1)[C@H](C)CN([C@H](C)CO)S2(=O)=O here?
A: 24.2% (inactive)

Q: Which “activity change, negative = cytotoxicity” value does the source give for CCCC(C)(C)C(=O)N1CCC1(C)C(=O)Nc1ccc(C)cc1 (stereo not given) here?
A: 3.54% [at 38 µM] (inactive)

Q: Which “activity change, negative = cytotoxicity” value does the source give for CO[C@@H]1CN(C)C(=O)c2cc(NS(=O)(=O)c3cccc(C)c3)ccc2OC[C@@H](C)NC[C@H]1C here?
A: 6.41% (inactive)

Q: For C[C@@H]1CCCCO[C@@H](CN(C)C(=O)Nc2ccc3c(c2)OCO3)[C@@H](C)CN([C@H](C)CO)C(=O)c2cc(NC(=O)Nc3cccc4ccccc34)ccc2O1, which “activity change, negative = cytotoxicity” value is on record?
A: 15.7% [at 23.5 µM] (inactive)

Q: With O=C(NCCc1ccccc1)[C@@H]1[C@@H](CO)[C@@H]2Cn3c(cccc3=O)[C@H]1N2C(=O)C1CCC1 as the molecule, how does the “activity change, negative = cytotoxicity” value read?
A: -1.62% (inactive)

Q: Which “activity change, negative = cytotoxicity” value does the source give for C[C@H](CO)N1C[C@H](C)[C@H](CN(C)C(=O)Nc2cccc3ccccc23)Oc2ccc(NC(=O)Cc3ccccc3)cc2CC1=O here?
A: 4.1% [at 23.5 µM] (inactive)

Q: For C[C@H](CO)N1C[C@H](C)[C@@H](CN(C)CC2CCOCC2)Oc2ncc(C#Cc3ccc(F)cc3)cc2C1=O, which “activity change, negative = cytotoxicity” value is on record?
A: 1.66% (inactive)

Q: For Cc1cccc(-c2ccc([C@H]3[C@H](CO)N4CCCCN(C(=O)c5ccc6c(c5)OCO6)C[C@@H]34)cc2)c1, which “activity change, negative = cytotoxicity” value is on record?
A: -13.3% (inactive)

Q: Which “activity change, negative = cytotoxicity” value does the source give for O=C(CSc1ncnc2c1cnn2-c1ccccc1)Nc1ccc2c(c1)OCO2 here?
A: 9.33% (inactive)

Q: With CCCNC(C)C(=O)Nc1ccccc1C (stereo not given) as the molecule, how does the “activity change, negative = cytotoxicity” value read?
A: 10.7% (inactive)

Q: Which “activity change, negative = cytotoxicity” value does the source give for CCCN1C[C@H](C)[C@@H](OC)CN(C)C(=O)c2cc(NC(=O)c3cccc(F)c3)ccc2OC[C@@H]1C here?
A: -7.72% (inactive)
